Source: PubChem BioAssay AID720602 (Broad Institute, 2013)
Potency and affinity values are given separately. Activity calls are given as the source filed them.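 How the source made its calls: active means signal drop at all three exposure times, half-maximal concentration at most twice the top valid dose; inconclusive means exposure times give differing calls; inactive means inactive at every exposure time.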

Assay: cytotoxicity in LOX IMVI melanoma cells – cell-based, CellTiter-Glo ATP luminescence, 8/24/48 h, dry powder, HRAS target identification, dose response (AID 720602)

| SMILES | outcome |
| --- | --- |
| Cc1onc(C(=O)N2CCN(C(c3ccncc3)c3ccncc3)CC2)c1[N+](=O)[O-] | inactive |
| CCC(=O)N(c1ccc(OC)c(Cl)c1)C(C(=O)NCCc1ccccc1)c1cccs1 (configuration not stated) | inactive |
